{"source": "PubChem BioAssay (NCATS)", "note": "Results filed as inconclusive are left out. A number with no mark means an inactive call. The call rests on the fitted dose curve; in most records, active means well fitted inhibition curve with a large enough effect; inconclusive means small, poorly fitted or top-dose-only effect; inactive means no such curve, though single readings can be large or run the other way."}
{"target": "Retinaldehyde dehydrogenase 3 (Homo sapiens) (UniProt P47895)", "assay": "qHTS for Inhibitors of the Aldehyde Dehydrogenase Family (ALDH1A3) Primary screen (AID 2061315);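 further: plate controls were DMSO vehicle for no effect and reference inhibitor for full effect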", "settings": "ALDH inhibition qHTS; series mostly up to 56 µM; activity change, negative = inhibition: at the top concentration"}
{"compound": "C/C=C/C=C/C(=O)O[C@@H]1C=C2COC(=O)[C@]2(O)[C@@]2(C)CCCC(C)(C)[C@H]12", "activity change, negative = inhibition": "15.1%"}
{"compound": "Nc1ccc(S(=O)(=O)Nc2nccs2)cc1", "activity change, negative = inhibition": "-17.2%"}
{"compound": "CC(=O)N1CCN(NC(=O)c2ccc(F)cc2)CC1", "activity change, negative = inhibition": "-13.5%"}
{"compound": "COC(=O)C1=C2Nc3ccccc3C23CCN2CCCC(C(C)O)(C1)C23", "note": "(centres undefined)", "activity change, negative = inhibition": "-17.3%"}
{"compound": "CC1(C)CC[C@]2(C(=O)O[C@@H]3O[C@H](CO)[C@@H](O)[C@H](O)[C@H]3O)CC[C@]3(C)C(=CCC4[C@@]5(C)CC[C@H](O[C@@H]6O[C@H](C(=O)O)[C@@H](O[C@@H]7O[C@H](CO)[C@@H](O)[C@H](O)[C@H]7O)[C@H](O)[C@H]6O[C@@H]6O[C@H](CO)[C@@H](O)[C@H](O)[C@H]6O)C(C)(C)C5CC[C@]43C)C2C1", "note": "(some centres undefined)", "activity change, negative = inhibition": "-9.94% [at 16.9 µM]"}
{"compound": "C[C@@H]1O[C@@H](O[C@H]2[C@@H]3C=CO[C@@H](O[C@@H]4O[C@H](CO)[C@@H](O)[C@H](O)[C@H]4O)[C@@H]3[C@@]3(CO)O[C@@H]23)[C@H](O)[C@H](O)[C@H]1OC(=O)/C=C/c1ccc(O)cc1", "activity change, negative = inhibition": "-9.18% [at 16.9 µM]"}
{"compound": "COc1cc2c(c(OC)c1CC=C(C)C)C[C@H](c1ccc(O)cc1O)CO2", "activity change, negative = inhibition": "-8.55%"}
{"compound": "CC(=O)O[C@@H]1C[C@H](O)[C@@]23CO[C@H](O)[C@]1(C)C2C[C@@H](O)[C@]1(C)C3C(=O)[C@H](OC(C)=O)[C@@]2(C)[C@H](c3ccoc3)C[C@H]3O[C@]321", "note": "(some centres undefined)", "activity change, negative = inhibition": "-4.48% [at 16.9 µM]"}
{"compound": "CC1(C)CC[C@]2(C(=O)O[C@@H]3O[C@H](CO)[C@@H](O)[C@H](O)[C@H]3O)CC[C@]3(C)C(=CCC4[C@@]5(C)CC[C@H](O[C@@H]6O[C@H](C(=O)O)[C@@H](O[C@@H]7O[C@H](CO)[C@@H](O)[C@H](O)[C@H]7O)[C@H](O)[C@H]6O)C(C)(C)C5CC[C@]43C)C2C1", "note": "(some centres undefined)", "activity change, negative = inhibition": "7.79% [at 16.9 µM]"}
